Source: PubChem BioAssay AID463173 (ICCB-Longwood Screening Facility, Harvard Medical School, 2010)
In all, about 52,000 compounds went through this assay and about 4,300 (8.3%) were called active. Rule as the data show it: active = survival mostly below about 52% (no sharp cut-off); inactive = mostly above about 56%. The list comes from a sample in which actives are over-represented; it also holds similar structures and randomly drawn compounds.

These compounds were tested on DeltatarO mutant (assay: growth inhibition of S. aureus wild type versus tarO mutant, primary screen, teichoic acid synthesis inhibitors, RN4220, OD600 (AID 463173)). Conditions: OD600, 18 h, stronger effect = lower value, screened at 18.75 µg/mL (by protocol).
In the case of `COc1ccc(CNC(=O)c2ccc(NC(=O)N3CCSc4ncccc43)cc2)cc1`, the survival was 84% (inactive). `CNC(=O)C1CCC(Cn2c(=O)c3sccc3n(Cc3cc(C)ccc3C)c2=O)CC1` (stereo unspecified) was tested, and the survival was 47% (active). With `Cc1ccc2oc(=O)c3cc(C(=O)Nc4ccc(C)c(F)c4)sc3c2c1` the survival was 77% (inactive). For `O=C(Cn1cc(C(=O)c2cccs2)c2ccccc21)Nc1ccc(Br)cc1`, the survival was 127% (inactive). With `CC1=C(C(=O)Nc2ccccc2)C(c2cccnc2)n2nc(SCc3ccccc3Cl)nc2N1` (stereo unspecified) the survival was 179% (inactive). For `COc1ccc(NC(=O)Cn2c(SCc3cc(C)ccc3C)nc3ccncc32)c(OC)c1OC`, the survival was 61% (inactive). With `O=C(c1cccn1-c1nnc(N2CCCCC2)s1)N1CCN(c2ccc(Cl)cc2)CC1` the survival was 69% (inactive). `CN(C)c1ccc(-c2nc(-c3ccccn3)no2)cc1[N+](=O)[O-]` was tested, and the survival was 42% (active). In the case of `CC(C)(C)C1CCc2nc(NC(=O)Cc3ccccc3)sc2C1` (stereo unspecified), the survival was 19% (active). With `Cc1cc(C)n(C(=O)CNC(=O)Cc2ccccc2)n1` the survival was 89% (inactive). With `Cc1ccc2occ(CC(=O)Nc3ccc(S(=O)(=O)N4CCCC(C)C4)cc3)c2c1` (stereo unspecified) the survival was 58% (inactive). With `Cc1cccc(C2NC(=O)c3c(sc4c3CCN(C)C4)N2)c1O` (stereo unspecified) the survival was 125% (inactive). `COc1ccc(-n2nc(C(=O)Nc3ccc(C)cn3)c3c4ccccc4n(C)c3c2=O)cc1Cl` was tested, and the survival was 98% (inactive). For `CCN(CCCNC(=O)CSc1cc(=O)n(C)c2cc(Cl)ccc12)c1cccc(C)c1`, the survival was 90% (inactive). For `CCCSc1nnc(NC(=O)c2cc(=O)c3ccccc3o2)s1`, the survival was 38% (active). With `Cc1cccc(NC(=O)NC2CC3CCCC(C2)N3CC(C)C)c1` (stereo unspecified) the survival was 94% (inactive). `O=C1NC2(CCCCC2)C(=O)N1c1ccc(Cl)cc1` was tested, and the survival was 109% (inactive). For `CSc1ncc(C(=O)NCc2ccc(F)cc2)c(-c2ccccc2)n1`, the survival was 95% (inactive). With `Cc1nc2c(c(C)nn2-c2ccccc2)c(C)c1CCC(=O)NCCc1ccccc1` the survival was 58% (inactive). For `Cc1ccc(Cl)cc1N1CCN(c2ncnc3onc(-c4ccc(F)cc4)c23)CC1`, the survival was 97% (inactive). `CC(C)Oc1ccc(CNC(=O)c2ccc(Cn3c(=O)c4cccn4c4cccnc43)cc2)cc1` was tested, and the survival was 55% (inactive). With `COC(=O)c1cc2c(ccn2-c2ccc(F)cc2)n1CC(=O)N1CCCCC1` the survival was 97% (inactive). `Cc1cc(C)n(-c2nc3cc(Cl)ccc3nc2N2CCN(c3ccccc3F)CC2)n1` was tested, and the survival was 98% (inactive). For `Cc1cc2oc(=O)c(CC(=O)O)c(C)c2c2occ(-c3ccc(F)cc3)c12`, the survival was 49% (inactive). In the case of `Cc1ccc(N(C)S(=O)(=O)c2ccc(-c3coc(C)n3)cc2)cc1`, the survival was 75% (inactive). With `CCOc1ccc(/C=C(\C#N)C(=O)NCc2ccco2)cc1OC` the survival was 113% (inactive). In the case of `CC(C)CSc1nnc(-c2ccccc2)c(-c2ccccc2)n1`, the survival was -8% (active). For `CCn1cc(C(=O)NCCc2ccc(Cl)cc2)c(=O)c2cc(S(=O)(=O)N(C)C3CCCCC3)ccc21`, the survival was 84% (inactive). For `CCn1cc2nc(SCc3c(F)cccc3Cl)n(CCc3ccccc3)c(=O)c2n1`, the survival was 52% (active). With `Cc1ccccc1Cn1nnc2c(=O)[nH]c(C3CCN(C(=O)c4ccc(F)cc4)CC3)nc21` the survival was 52% (active). `CS(=O)(=O)n1c(=O)sc2ccccc21` was tested, and the survival was 99% (inactive). In the case of `O=C(CC(c1cccs1)N1Cc2ccccc2C1=O)Nc1ccccc1F` (stereo unspecified), the survival was 78% (inactive). For `COC(=O)c1c(SC)nc2ccccc2c1OCc1ccccc1C`, the survival was 105% (inactive). With `CCOc1ccccc1NC(=O)c1cc2c(Cl)nc3ccccc3c2s1` the survival was 41% (active). For `COc1cc(C(=O)Nc2ccc(NC(=O)c3ccc(Br)cc3)cc2)cc(OC)c1OC`, the survival was 75% (inactive). With `CCc1ccc(C2C(C(=O)Nc3ccccc3OC)=C(C)Nc3c(C(=O)Nc4ccc(C)cc4)cnn32)cc1` (stereo unspecified) the survival was 68% (inactive). For `Fc1ccc(-c2cn3ccccc3n2)cc1`, the survival was 74% (inactive). With `O=C(NCc1ccccc1Br)c1ccc2c(c1)nc1n2CCOC1` the survival was -1% (active). `Cc1ccc(SCc2nc(-c3ccc(C(=O)NCc4ccc(Cl)cc4)cc3)oc2C)cc1` was tested, and the survival was 76% (inactive). With `Cc1cn2c(=O)cc(COC(=O)c3ccc(NC(=O)c4ccc(F)cc4)cc3)nc2s1` the survival was 96% (inactive). For `O=C(Nc1ccc(F)c(F)c1)C(c1ccccc1)N1Cc2ccccc2C1=O` (stereo unspecified), the survival was 102% (inactive). For `Cc1ccc(-c2nn(CCC(=O)Nc3ccc(Cl)c(Cl)c3)c(=O)c3ccccc23)cc1`, the survival was 53% (inactive). In the case of `CCOc1ccc(-n2nc(CO)c(C(=O)NCC(c3ccccc3)c3ccccc3)n2)cc1`, the survival was 48% (inactive). In the case of `COC(=O)c1c(NC(=O)COc2c(C)ccc(C)c2C)sc2c1CCC(C)C2` (stereo unspecified), the survival was 22% (active). For `COc1ccc(OC)c(S(=O)(=O)NCCc2sc(-c3ccc(C)cc3)nc2C)c1`, the survival was 94% (inactive). In the case of `CCOc1ccc(NC(=O)c2cc(S(=O)(=O)N3CCOCC3)ccc2F)cc1`, the survival was 89% (inactive). `CCCCC(=O)Nc1ccc(C(=O)OCc2cc(=O)n3ccsc3n2)cc1` was tested, and the survival was 75% (inactive). `COc1ccc(CCCc2nnc(SCC(=O)Nc3cccc(F)c3C)o2)cc1` was tested, and the survival was 39% (active). In the case of `O=C1C2C3c4ccccc4C(c4ccccc43)C2C(=O)N1C(CO)(CO)CO` (stereo unspecified), the survival was 102% (inactive). With `COc1cc(Nc2nc(-c3ccc(OC)c(OC)c3)nc3ccccc23)cc(OC)c1` the survival was -2% (active). `COc1ccc(Cn2c(SCc3ccc(C(=O)NCc4cccs4)cc3)nc3cccnc32)cc1` was tested, and the survival was 63% (inactive). `O=C(NC1CC(=O)N(c2ccc(F)cc2)C1)C(c1ccccc1)c1ccccc1` (stereo unspecified) was tested, and the survival was 124% (inactive). In the case of `COc1cccc(CNC(=O)CCn2nc(C)c3c(C)n(-c4ccccc4)nc3c2=O)c1`, the survival was 83% (inactive). With `Cc1cc(C)n(-c2nnc(Nc3ccc(C(C)C)cc3)c3ccccc23)n1` the survival was 80% (inactive). With `CCOC(=O)c1ccccc1NC(=O)c1sc2nc3n(c(=O)c2c1C)CCCCC3` the survival was 37% (active). With `CCOc1ccc(C2c3c(-c4ccccc4O)n[nH]c3C(=O)N2Cc2ccncc2)cc1` (stereo unspecified) the survival was 68% (inactive). With `C=CCc1ccccc1OCCSc1nc(-c2ccc(C(C)(C)C)cc2)nc2cc(=O)[nH]n12` the survival was 32% (active). `COc1ccc(NS(=O)(=O)c2nnc(NC(=O)c3ccccc3F)s2)cc1` was tested, and the survival was 72% (inactive). `COc1cccc(Cc2nc3ccccc3nc2SCC(=O)Nc2ccccc2F)c1` was tested, and the survival was 67% (inactive). In the case of `COc1ccc(C2c3c(-c4ccc(F)cc4)n[nH]c3C(=O)N2c2ccccc2)cc1OC` (stereo unspecified), the survival was 124% (inactive). In the case of `CCOc1ccc(/C=C/c2nc(C#N)c(N3CCN(CC)CC3)o2)cc1`, the survival was 70% (inactive). With `CC(C)(C)C1CCc2c(sc(NC(=O)c3ccco3)c2C(=O)Nc2ccccc2Cl)C1` (stereo unspecified) the survival was 135% (inactive). `CC(=O)Nc1c(C)nn(-c2ccccc2)c1N1CCC(C(=O)Nc2ccc(F)cc2Cl)CC1` was tested, and the survival was 76% (inactive). For `CCc1ccccc1NC(=O)C(=O)c1cc(C)n(-c2ccccc2F)c1C`, the survival was 87% (inactive). In the case of `CN(C)S(=O)(=O)c1ccc(S(=O)(=O)N2CCN(C=O)CC2)cc1`, the survival was 105% (inactive). `COc1ccc(-n2c(CCC(=O)O)ccc2-c2ccccc2)c(OC)c1` was tested, and the survival was 47% (active). With `O=C(CSc1nc2cc(C(=O)NC3CCCC3)ccc2c(=O)n1CC1CCCO1)c1cccc(Cl)c1` (stereo unspecified) the survival was 20% (active). In the case of `CCOCCc1nn2c(=O)cc(COC(=O)CNC(=O)c3cccc(C)c3)nc2s1`, the survival was 70% (inactive). In the case of `O=S(=O)(NCc1ccccc1)c1ccc(-c2cnc(C3CC3)o2)cc1`, the survival was 71% (inactive). For `Cc1csc2nc(COC(=O)c3ccc(NC(=O)C(C)Oc4ccccc4)cc3)cc(=O)n12` (stereo unspecified), the survival was 134% (inactive). In the case of `COc1cccc(CSc2nc3n(n2)C(CC(C)C)C(C(=O)Nc2ccccc2C)=C(C)N3)c1` (stereo unspecified), the survival was 87% (inactive). In the case of `NC(Cc1c[nH]c2ccccc12)C(=O)NCc1ccccc1` (stereo unspecified), the survival was 92% (inactive). With `O=C(CN1C=NS(=O)(=O)c2ccccc21)Nc1ccc(F)cc1` the survival was 87% (inactive). With `OCc1nc2ccc(-c3ccc4nc(CO)[nH]c4c3)cc2[nH]1` the survival was 51% (inactive). In the case of `CCOc1ccc(C(=O)Nc2nc(-c3ccc(Br)cc3)ns2)cc1`, the survival was 76% (inactive). With `Cc1cc2n(n1)C(c1ccccc1)Nc1ccccc1-2` (stereo unspecified) the survival was 93% (inactive). In the case of `CCCN1C(=O)C2(c3ccccc31)c1c(oc3ccc(C)cc3c1=O)C(=O)N2CCOC` (stereo unspecified), the survival was 60% (inactive). For `CCc1ccc(NC(=O)CSc2ccc3nnc(CCNS(=O)(=O)c4ccc(OC)cc4)n3n2)cc1`, the survival was 81% (inactive). In the case of `COC(=O)c1ccccc1NC(=O)Cn1c(=O)n(CCCCC(=O)NCc2ccc3c(c2)OCO3)c(=O)c2ccccc21`, the survival was 67% (inactive). In the case of `COC(=O)c1cc2sc(Cl)cc2n1Cc1nc(-c2ccc(OC)cc2)oc1C`, the survival was 72% (inactive). `COc1ccc(C(=O)Nc2ccc3nc(N4CCCCC4)cc(C)c3c2)c(OC)c1` was tested, and the survival was 44% (active). With `CCOC(=O)c1c(NC(=O)C(C)Oc2ccc(Cl)c(C)c2)sc2c1CCCC2` (stereo unspecified) the survival was 42% (active). For `Cc1ccc(C(C)C)c(OCC(=O)Nc2ccc(-c3nc4ncccc4o3)cc2C)c1`, the survival was 54% (inactive). For `CCOC(=O)c1ccccc1NC(=O)N1CCC(CN2CCCCC2)CC1`, the survival was 83% (inactive). For `Cc1cccc(-c2noc(CNC(=O)c3ccco3)n2)c1`, the survival was 83% (inactive). With `Cc1cccc(C)c1OCCCCn1c(C2CC(=O)N(c3ccc(F)cc3)C2)nc2ccccc21` (stereo unspecified) the survival was 77% (inactive).
